Source: PubChem BioAssay
The source made the active and inactive calls. Unless noted, no rule for the calls is given here.

Columns and labels:
[1] = anti-His antibody binders, primary screen, artefact control for SMM control protein annotation, biochemical, small-molecule microarray, 635 nm fluorescence (AID 1128); conditions: anti-His Alexa647 antibody binding, higher = more signal;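 also: score merges feature fluorescence with signal-to-noise for each printed compound spot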
[2] = test system: Human papillomavirus type 1a E7 protein (residues 1-88); assay: HPV1a E7 small-molecule binders, primary screen, biochemical, small-molecule microarray, residues 1-88, 635 nm (AID 1129); conditions: small-molecule microarray binding, fluorescence 635 nm; higher = more signal
[3] = molecular target: Focal adhesion kinase 1 (Homo sapiens) (UniProt Q05397); assay: small-molecule microarray binders of FAK, primary screen, biochemical, 635/667 nm fluorescence, BSA, DTT (AID 1130); conditions: PTK2 binding, 635 nm fluorescence, higher = more signal;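 also: composite of spot emission at 667 nm and signal to noise over triplicate slides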
[4] = test system: Fibrinogen (Alexa647-labelled); assay: fibrinogen binders on compound microarrays, profiling panel, artefact control for SMM control-protein annotation, biochemical, small-molecule microarray, 635/667 nm fluorescence (AID 1131); conditions: fibrinogen-A647 binding fluorescence, higher = more signal;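 also: z-score merges 667 nm fluorescence with per-spot signal-to-noise over triplicate slides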
[5] = molecular target: Follistatin (Homo sapiens) (UniProt P19883); assay: follistatin binders on small-molecule microarrays, primary screen, biochemical, small-molecule microarray, 635/667 nm fluorescence (AID 1132); conditions: FST binding, 635 nm fluorescence, higher = more signal
[6] = molecular target: Fibroblast growth factor 2 (Homo sapiens) (UniProt P09038); assay: FGF2 binders on small-molecule microarrays, primary screen, biochemical, small-molecule microarray, 635/667 nm fluorescence (AID 1133); conditions: small-molecule microarray binding, FGF2, fluorescence 635/667; higher = more signal
[7] = mitochondrial membrane potential change in A549 cells, profiling panel, cell-based, JC-1 fluorescence, basal, 24 h, 100 nL (AID 1138); conditions: higher = more signal;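 also: A549 lung adenocarcinoma cells under basal conditions with no added stimulus; test concentration not given here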
Lefty1 = Lefty1 binders on small-molecule microarrays, primary screen, biochemical, small-molecule microarray, 635/667 nm fluorescence (AID 1139); conditions: small-molecule microarray binding, fluorescence 635/667; higher = more signal
[8] = test system: wheat germ agglutinin (Triticum aestivum), Alexa647-labelled; assay: wheat germ agglutinin binders on compound microarrays, profiling panel, artefact control for SMM control-protein annotation, biochemical, small-molecule microarray, 635/667 nm fluorescence (AID 1140); conditions: WGA-A647 binding, 635 nm fluorescence, higher = more signal;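 also: score merges 667 nm feature emission with signal to noise over triplicate slides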
[9] = molecular target: Luciferin 4-monooxygenase (Photinus pyralis) (UniProt P08659); assay: firefly luciferase enzyme inhibitors, primary screen, biochemical, luminescence, purified enzyme, 2006 set (AID 1141); conditions: SteadyGlo luminescence, 30 min, higher = more signal, called active from +8 up or from −8 down;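 also: cell-free assay with purified firefly luciferase at 100 ng per well in PBS; test concentration not given here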
[10] = test system: Wnt5a (protein binding on small-molecule microarray); assay: Wnt5a binders on small-molecule microarray, primary screen, biophysical, 635/667 nm fluorescence (AID 1142); conditions: 635 nm fluorescence, higher = more signal;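 also: fluorescence read at 667 nm with signal to noise per printed feature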
[11] = cell viability in Huh7 cells, primary screen, cytotoxicity control for HCV replication inhibitor project, CellTiter-Glo luminescence, basal, 48 h (AID 1143); conditions: Huh7 HCV replicon, higher = more signal, called active from +8 up or from −8 down;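 also: Huh7 hepatoma cells carrying a hepatitis C replication reporter with no stimulus; test concentration not given here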
[12] = P. aeruginosa biofilm formation inhibitors, primary screen, PAO1 strain, BacTiter-Glo luminescence, LB-PBS (AID 1144); conditions: 12 h, higher = more signal
[13] = CREB reporter modulators without forskolin, primary screen, cell-based, PC12, CRE-LacZ reporter, unstimulated (AID 1145); conditions: no forskolin, luminescence, 4.5 h, higher = more signal, called active from +8 up or from −8 down
[14] = CREB reporter modulators under forskolin, primary screen, cell-based, PC12, CRE-LacZ reporter, forskolin-stimulated (AID 1146); conditions: luminescence, 4.5 h, higher = more signal, called active from +8 up or from −8 down;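 also: PC12 cells with 6xCRE LacZ reporter stimulated by forskolin 10 µM; beta-galactosidase reporter signal reflecting CREB driven transcription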
[15] = molecular target: Streptavidin (Streptomyces avidinii) (UniProt P22629); assay: streptavidin binders on small-molecule microarray, primary screen, artefact control for SMM compound annotation, biophysical, 635/667 nm fluorescence (AID 1147); conditions: streptavidin binding, higher = more signal;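 also: signal reflects streptavidin binding to arrayed compounds as a control protein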
[16] = small-molecule binders of probe aInhba, primary screen, biochemical, small-molecule microarray, 635/667 nm fluorescence (AID 1148); conditions: higher = more signal;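 also: score merges 667nm spot fluorescence with signal-to-noise for antibody binding to printed compounds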
Torsin-1A (Homo sapiens) [17] = molecular target: Torsin-1A (Homo sapiens) (UniProt O14656); assay: torsin A binders from cell lysate, primary screen, small-molecule microarray, wild-type, 635/667 nm (AID 1149); conditions: COS7 hTOR1A-WT lysate, 635 nm fluorescence, higher = more signal
Torsin-1A (Homo sapiens) [18] = molecular target: Torsin-1A (Homo sapiens) (UniProt O14656); assay: small-molecule binders of mutant TOR1A in lysate, primary screen, cell lysate, small-molecule microarray, COS7 lysate, 635/667 nm fluorescence (AID 1150); conditions: COS7 hTOR1A mutant lysate, 635 nm fluorescence, higher = more signal;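 also: score pools 667 nm emission and signal to noise measuring lysate protein binding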
[19] = test system: Sonic hedgehog protein (Shh); assay: small-molecule binders of Shh protein, primary screen, biochemical, small-molecule microarray, 635/667 nm fluorescence (AID 1151); conditions: small-molecule microarray binding, 635 nm fluorescence; higher = more signal;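 also: Shh protein binding to compounds spotted on small-molecule microarray slides; score combines spot fluorescence intensity with signal-to-noise across triplicate slides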

Follistatin (Homo sapiens), sequence (P19883 whole entry, looked up): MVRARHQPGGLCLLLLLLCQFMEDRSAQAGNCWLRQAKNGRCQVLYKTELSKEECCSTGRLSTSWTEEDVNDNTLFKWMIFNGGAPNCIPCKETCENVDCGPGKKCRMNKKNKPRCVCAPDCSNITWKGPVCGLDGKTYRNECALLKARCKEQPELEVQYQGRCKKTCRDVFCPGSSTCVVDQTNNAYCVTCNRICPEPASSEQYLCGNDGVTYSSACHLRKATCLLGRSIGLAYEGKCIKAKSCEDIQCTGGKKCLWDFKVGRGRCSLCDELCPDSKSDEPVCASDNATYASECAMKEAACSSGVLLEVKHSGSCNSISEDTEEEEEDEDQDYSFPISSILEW
Torsin-1A (Homo sapiens), sequence (O14656 whole entry, looked up): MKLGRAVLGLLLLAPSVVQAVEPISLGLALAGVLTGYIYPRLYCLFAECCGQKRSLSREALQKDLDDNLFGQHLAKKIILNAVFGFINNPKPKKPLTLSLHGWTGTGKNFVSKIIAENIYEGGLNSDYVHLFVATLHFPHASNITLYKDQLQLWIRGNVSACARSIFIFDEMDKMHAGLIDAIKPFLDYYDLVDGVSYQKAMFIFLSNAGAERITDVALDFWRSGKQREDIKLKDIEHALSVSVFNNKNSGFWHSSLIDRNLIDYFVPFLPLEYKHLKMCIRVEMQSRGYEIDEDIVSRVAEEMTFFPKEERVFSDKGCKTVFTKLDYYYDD
Streptavidin (Streptomyces avidinii), sequence (P22629 whole entry, looked up): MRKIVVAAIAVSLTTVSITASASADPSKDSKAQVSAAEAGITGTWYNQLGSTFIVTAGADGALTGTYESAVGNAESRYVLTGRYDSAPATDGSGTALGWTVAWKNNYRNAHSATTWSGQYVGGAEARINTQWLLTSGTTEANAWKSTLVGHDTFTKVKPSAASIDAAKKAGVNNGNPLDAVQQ
Fibroblast growth factor 2 (Homo sapiens), sequence (P09038 whole entry, looked up): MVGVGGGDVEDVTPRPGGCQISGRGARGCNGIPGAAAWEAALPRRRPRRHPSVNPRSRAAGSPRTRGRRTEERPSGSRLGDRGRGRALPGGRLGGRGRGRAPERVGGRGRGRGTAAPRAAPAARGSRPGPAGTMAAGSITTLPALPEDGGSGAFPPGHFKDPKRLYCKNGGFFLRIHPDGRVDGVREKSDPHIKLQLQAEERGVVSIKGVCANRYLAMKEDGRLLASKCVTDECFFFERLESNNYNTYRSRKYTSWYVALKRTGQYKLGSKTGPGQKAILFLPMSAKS
Luciferin 4-monooxygenase (Photinus pyralis), sequence (P08659 whole entry, looked up): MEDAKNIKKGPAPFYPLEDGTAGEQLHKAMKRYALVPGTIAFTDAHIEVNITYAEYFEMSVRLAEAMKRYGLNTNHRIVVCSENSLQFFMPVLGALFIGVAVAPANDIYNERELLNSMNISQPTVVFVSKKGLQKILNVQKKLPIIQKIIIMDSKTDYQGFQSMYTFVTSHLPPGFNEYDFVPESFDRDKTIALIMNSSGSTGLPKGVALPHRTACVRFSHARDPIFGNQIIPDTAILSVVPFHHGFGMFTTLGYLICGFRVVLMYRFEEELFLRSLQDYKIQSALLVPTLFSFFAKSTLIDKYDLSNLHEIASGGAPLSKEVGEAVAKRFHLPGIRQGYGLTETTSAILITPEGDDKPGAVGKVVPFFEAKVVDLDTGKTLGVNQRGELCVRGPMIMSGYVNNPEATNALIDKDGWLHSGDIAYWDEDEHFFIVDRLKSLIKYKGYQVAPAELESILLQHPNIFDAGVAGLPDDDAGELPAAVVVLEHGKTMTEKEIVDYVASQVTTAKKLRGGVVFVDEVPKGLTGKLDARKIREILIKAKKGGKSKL
Focal adhesion kinase 1 (Homo sapiens), sequence (Q05397 whole entry, looked up): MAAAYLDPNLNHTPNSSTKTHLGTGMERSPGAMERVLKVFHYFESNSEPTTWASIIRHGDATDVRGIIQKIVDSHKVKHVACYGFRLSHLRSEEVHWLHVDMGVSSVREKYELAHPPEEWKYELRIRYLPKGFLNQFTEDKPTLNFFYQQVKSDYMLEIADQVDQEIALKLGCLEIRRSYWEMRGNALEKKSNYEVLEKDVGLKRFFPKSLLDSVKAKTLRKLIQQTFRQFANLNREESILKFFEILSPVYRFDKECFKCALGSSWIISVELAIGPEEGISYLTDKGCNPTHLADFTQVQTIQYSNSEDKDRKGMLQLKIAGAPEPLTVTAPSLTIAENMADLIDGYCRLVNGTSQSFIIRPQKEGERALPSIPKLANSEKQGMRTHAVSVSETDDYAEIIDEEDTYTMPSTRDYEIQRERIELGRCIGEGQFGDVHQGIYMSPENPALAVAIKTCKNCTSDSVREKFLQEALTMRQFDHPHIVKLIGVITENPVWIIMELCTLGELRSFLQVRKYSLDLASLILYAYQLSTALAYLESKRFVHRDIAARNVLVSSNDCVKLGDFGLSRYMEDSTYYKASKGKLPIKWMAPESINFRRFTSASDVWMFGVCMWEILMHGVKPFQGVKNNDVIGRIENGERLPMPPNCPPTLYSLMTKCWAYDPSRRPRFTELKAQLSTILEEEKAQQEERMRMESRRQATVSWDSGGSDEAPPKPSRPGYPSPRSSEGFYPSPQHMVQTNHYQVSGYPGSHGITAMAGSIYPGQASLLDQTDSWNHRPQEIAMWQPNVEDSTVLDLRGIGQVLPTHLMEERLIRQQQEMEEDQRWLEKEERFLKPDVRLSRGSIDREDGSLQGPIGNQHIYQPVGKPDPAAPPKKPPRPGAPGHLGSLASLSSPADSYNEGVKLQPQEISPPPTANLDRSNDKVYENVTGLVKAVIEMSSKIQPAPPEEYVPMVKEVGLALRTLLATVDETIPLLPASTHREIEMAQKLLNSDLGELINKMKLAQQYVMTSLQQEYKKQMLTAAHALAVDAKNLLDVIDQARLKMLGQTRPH

| Compound | composite z-score [1] | composite z-score [2] | composite z-score [3] | composite z-score [4] | composite z-score [5] | composite z-score [6] | z-score [7] | composite z-score (Lefty1) | composite z-score [8] | z-score [9] | composite z-score [10] | z-score [11] | z-score [12] | z-score [13] | z-score [14] | composite z-score [15] | composite z-score [16] | composite z-score (Torsin-1A (Homo sapiens) [17]) | composite z-score (Torsin-1A (Homo sapiens) [18]) | composite z-score [19] |
| --- | --- | --- | --- | --- | --- | --- | --- | --- | --- | --- | --- | --- | --- | --- | --- | --- | --- | --- | --- | --- |
| CC(C)C[C@@H]1NC(=O)[C@@H]2C[C@H](C(=O)NCCCCCN)[C@H](c3ccc(O)cc3)N2C1=O | 0.854 | 1.15 | 0.269 | 0.761 | 1.43 | 1.66 | -0.188 | 1.3 | 0.899 | -0.348 (inactive) | 0.329 | -0.079 (inactive) | -0.422 (inactive) | 0.411 (inactive) | 0.437 (inactive) | 1.01 | -0.171 | 0.457 | 0.465 | 2.04 |
| Cc1ccc(S[C@]2(C(=O)NCCCN(C)C)CC(=O)N(C3CCCCC3)[C@@H]2c2ccc(CO)cc2)cc1 | -0.693 | -0.612 | 0.116 | -1.43 | -0.24 | -0.852 | 1.28 | -0.562 | 0.165 | 0.437 (inactive) | -0.178 | -1.19 (inactive) | -0.903 (inactive) | 0.0279 (inactive) | 1.46 (inactive) | -0.677 | -0.0375 | -1.74 | -1.11 | -0.728 |
| CCOC(=O)c1ccc(NC(=O)O[C@H]2[C@H](OC(=O)Nc3ccc4c(c3)OCO4)[C@H](OC(=O)Nc3ccc4c(c3)OCO4)[C@@H](OC)O[C@@H]2CO)cc1 | 1.73 | 1.26 | 0.812 | 1.01 | 1.38 | 1.42 | -0.551 | 1.24 | 0.743 | -9.03 (active) | 0.662 | -2.23 (inactive) | 1.55 (inactive) | 0.0918 (inactive) | -0.195 (inactive) | 0.245 | 0.386 | 0.807 | 0.505 | 1.76 |
| O=C(NCC(F)(F)F)[C@@H]1c2ccccc2C(=O)N(Cc2ccccc2C(F)(F)F)[C@H]1c1ccc(CO)cc1 | 0.219 | -0.479 | -0.335 | -1.14 | 0.706 | 0.548 | 0.0955 | -0.569 | -0.885 | 0.461 (inactive) | 0.38 | -0.325 (inactive) | 0.266 (inactive) | -0.295 (inactive) | 1.02 (inactive) | -0.631 | 0.0906 | 0.702 | -0.274 | 0.0223 |
| CCCCCCc1nc(C2CC2)cc2c1[Si](C(C)C)(C(C)C)O[C@H]2c1ccccc1 | -0.523 | -0.873 | 0.0181 | -0.675 | 0.0915 | 0.248 | -0.911 | 1.05 | -0.127 | 0.747 (inactive) | -0.0368 | 0.086 (inactive) | -0.0699 (inactive) | 0.134 (inactive) | 0.128 (inactive) | 0.147 | 0.0319 | 0.338 | 0.378 | 1.59 |
| C=CCC(OC(C)=O)[C@@H]1[C@@H](N(Cc2cccc3ccccc23)C(=O)Cc2ccc(F)cc2)c2cc(OCCCO)ccc2N1C(=O)c1ccc2ccccc2n1 (stereo not given in full) | -0.478 | -0.0554 | -0.122 | 0.0688 | 0.187 | 0.386 | -0.0984 | -0.553 | 0.748 | 0.0778 (inactive) | 0.243 | 0.0889 (inactive) | 0.0963 (inactive) | 0.367 (inactive) | 0.101 (inactive) | -0.0219 | 0.0614 | -0.149 | -0.101 | -0.0199 |
| O=C1O[C@H](c2ccccc2)[C@H](c2ccccc2)N2[C@H]1[C@@H](C(=O)NC[C@H](O)c1ccccc1)[C@]1(C(=O)Nc3ccc(C#CCCO)cc31)[C@H]2c1ccc(OCCO)cc1 | 1.32 | 1.2 | 0.693 | 0.738 | 0.743 | 0.134 | -0.552 | 0.329 | 1.01 | -2.02 (inactive) | 0.518 | -0.821 (inactive) | -0.626 (inactive) | 0.299 (inactive) | 0.0413 (inactive) | 0.0889 | 0.0464 | 0.13 | 0.38 | 1.76 |
| COc1ccc(-c2cc3c(c(CCc4ccccc4)n2)[Si](C(C)C)(C(C)C)OC3)cn1 | 0.0933 | -0.765 | -0.192 | -0.284 | 0.323 | -0.025 | -0.585 | 0.496 | -0.289 | 1.17 (inactive) | -0.131 | -0.817 (inactive) | -0.0937 (inactive) | -0.127 (inactive) | 0.307 (inactive) | 0.294 | -0.0986 | 0.188 | -0.168 | 0.434 |
| Cc1ccc(S[C@]2(C(=O)O)CC(=O)N(Cc3ccccc3Cl)[C@@H]2c2ccc(CO)cc2I)cc1 | 0.12 | 0.193 | 0.287 | -0.147 | 0.257 | 0.261 | -0.134 | -1.23 | 0.435 | 0.341 (inactive) | -0.3 | -2.09 (inactive) | -0.309 (inactive) | 1.2 (inactive) | 3 (inactive) | -0.657 | -0.649 | 0.294 | 0.396 | 0.0254 |
| CC(C)C[C@@H]1NC(=O)[C@@H]2C[C@H](C(=O)NCCCCN(C)C)[C@H](c3cccc(OCCO)c3)N2C1=O | -0.421 | -0.46 | 0.392 | -1.81 | 0.787 | 0.549 | -0.57 | 0.24 | 0.779 | 0.857 (inactive) | -0.179 | -0.193 (inactive) | -1.25 (inactive) | -0.817 (inactive) | 0.645 (inactive) | -0.911 | 0.0108 | 0.352 | 0.718 | 1.24 |
| O=C1O[C@@H](c2ccccc2)[C@@H](c2ccccc2)N2[C@@H](c3ccccc3OCCO)[C@]3(C(=O)Nc4ccc(C#CCCO)cc43)[C@@H](C(=O)N3CCCCCCC3)[C@H]12 | 3.38 | 1.3 | 4.83 | 0.958 | 1.55 | 1.14 | 0.163 | 1.87 | 1.74 | 0.205 (inactive) | 2.37 | -3.74 (inactive) | -0.163 (inactive) | 0.245 (inactive) | 0.337 (inactive) | 4.08 | 2.42 | 3.06 | 2.96 | 1.78 |
